Records with an inconclusive call do not appear. Active and inactive are the calls of the source. Unless noted, calls come from the whole dose curve.
Legend:
[1] = Nuclear factor erythroid 2-related factor 2/antioxidant responsive element (Nrf2/ARE) small molecule agonists: qHTS cell viability counter screen in human keratinocytes (AID 1919968; active = well fitted curve in the direction sought with a large enough effect in the repeat runs; an effect the other way counts as inactive or inconclusive; note: nearly all actives have a fitted effect of over 55% in size)
How it was run: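 Fluorescence read-out from CellTiter-Fluor after 1 h at 37 C. Wells held HaCaT-derived ARE-luciferase reporter cells (1,500/well) treated 23 h with DMSO-dissolved compounds. Run in the same wells as the luciferase agonist read.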

[2] = Nuclear factor erythroid 2-related factor 2/antioxidant responsive element (Nrf2/ARE) small molecule agonists: luciferase reporter gene qHTS assay in human keratinocytes (AID 1919969); note: nearly all actives have a fitted effect of over 35% in size
[3] = biological target: Gonadotropin-releasing hormone receptor (Homo sapiens) (UniProt P30968); experiment: Human gonadotropin-releasing hormone receptor (GnRHR) small molecule agonists, calcium flux assay in GnRHR-HEK293 cells (AID 1920063); note: nearly all actives have a fitted effect of over 35% in size
Chain of Gonadotropin-releasing hormone receptor (Homo sapiens) (P30968 whole entry, looked up): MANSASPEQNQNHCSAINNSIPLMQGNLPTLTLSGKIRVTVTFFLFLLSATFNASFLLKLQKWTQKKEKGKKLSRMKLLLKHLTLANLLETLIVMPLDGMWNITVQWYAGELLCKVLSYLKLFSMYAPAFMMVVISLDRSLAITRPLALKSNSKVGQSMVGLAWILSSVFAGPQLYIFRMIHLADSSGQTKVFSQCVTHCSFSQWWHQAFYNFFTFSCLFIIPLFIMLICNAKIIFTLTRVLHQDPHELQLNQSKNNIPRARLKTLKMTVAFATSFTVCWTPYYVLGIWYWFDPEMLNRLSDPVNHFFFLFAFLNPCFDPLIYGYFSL
How it was run: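 Calcium-dye fluorescence, Ex/Em=480/540, recorded every 1 sec over 3 min after compound addition to GnRHR-HEK293 cells. Cells had been seeded 18 hours earlier and dye-loaded for 1 hour at 37 C. Fifteen concentrations, triplicates.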

[4] = biological target: KiSS-1 receptor (Homo sapiens) (UniProt Q969F8); experiment: Human kisspeptin (KISS1R) small molecule agonists, calcium flux assay in KISS1R-HEK293 cells (AID 1920064; active = well fitted curve in the direction sought with a large enough effect in the repeat runs; an effect the other way counts as inactive or inconclusive)
Chain of KiSS-1 receptor (Homo sapiens) (Q969F8 whole entry, looked up): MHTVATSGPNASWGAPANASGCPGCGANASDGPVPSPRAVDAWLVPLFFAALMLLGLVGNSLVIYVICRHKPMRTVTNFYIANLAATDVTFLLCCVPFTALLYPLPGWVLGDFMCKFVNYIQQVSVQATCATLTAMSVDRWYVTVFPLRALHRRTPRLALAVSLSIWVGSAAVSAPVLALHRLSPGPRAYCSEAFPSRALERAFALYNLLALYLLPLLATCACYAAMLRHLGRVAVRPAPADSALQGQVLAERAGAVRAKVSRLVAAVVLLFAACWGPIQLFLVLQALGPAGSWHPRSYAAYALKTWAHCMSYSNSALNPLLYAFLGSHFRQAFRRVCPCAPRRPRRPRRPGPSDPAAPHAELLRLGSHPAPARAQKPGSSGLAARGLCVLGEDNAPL
How it was run: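 Calcium flux read-out: kinetic fluorescence at Ex/Em=480/540, 1 s intervals over 3 min, after pin-tool compound addition to dye-loaded KISS1R-HEK293 cells. Fifteen concentrations, triplicates.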

[5] = G protein-coupled receptor (GPCR) small molecule agonists, calcium flux assay: HEK293 wild type cell line counter screen (AID 1920065)
How it was run: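 Agonist mode; 18 h seeding at 37 C, 1 h dye load at 37 C; compounds pinned from DMSO, ATP as positive control; kinetic fluorescence 480/540 nm, 3 min, 1 s reads; 15 concentrations, triplicate.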

[6] = p53 small molecule agonists, cell-based qHTS assay with human liver microsomes (AID 1963577)
How it was run: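 Compounds act here after metabolic activation: human liver microsomes and NADPH, both at 0.5 mg/mL final, were co-added to p53RE-bla cells. Incubation ran 16 h at 37 C, followed by LiveBLAzer detection.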

[7] = p53 small molecule agonists, cell-based qHTS assay with rat liver microsomes (AID 1963578)
How it was run: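 Read-out is beta-lactamase reporter fluorescence (LiveBLAzer, 2 h, room temperature, dark) in p53RE-bla cells treated 16 h at 37 C with compound, rat liver microsomes and NADPH, both 0.5 mg/mL final.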

[8] = p53 small molecule agonists, cell-based qHTS assay with human liver microsomes: qHTS cell viability counter screen (AID 1963579); note: nearly all actives have a fitted effect of over 45% in size
How it was run: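 Cells carrying the p53 response-element beta-lactamase reporter are treated for 16 h at 37 C with test compounds in the presence of human liver microsomes and NADPH (both 0.5 mg/mL final); ATP-based CellTiter-Glo luminescence then reports viability.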

[9] = p53 small molecule agonists, cell-based qHTS assay with rat liver microsomes: qHTS cell viability counter screen (AID 1963580); note: nearly all actives have a fitted effect of over 45% in size
How it was run: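 Luminescent ATP readout (CellTiter-Glo, 30 min at room temperature) reports viability of p53RE-bla HCT-116 cells after 16 h at 37 C with test compounds under metabolic activation by rat liver microsomes and NADPH at 0.5 mg/mL final each.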

[10] = p53 small molecule agonists, cell-based qHTS assay: qHTS cell viability counter screen (AID 1963581); note: nearly all actives have a fitted effect of over 45% in size
How it was run: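 Cytotoxicity read-out: ATP-based luminescence (CellTiter-Glo, 30 min RT) measured in the same wells as the p53 reporter assay, HCT-116 p53RE-bla cells, 16 h compound exposure at 37 C.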

[11] = p53 small molecule agonists, cell-based qHTS assay (AID 1963582; active = well fitted activation curve with a large enough effect in the signal ratio in the repeat runs, not every such curve was filed as active; the % refers to the signal ratio)
How it was run: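 Fluorescence intensity read-out of a beta-lactamase reporter under a p53 response element. Cells were exposed to DMSO-dissolved compounds for 16 h at 37 C, then developed with FRET substrate for 2 h at RT.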

[12] = biological target: 5-hydroxytryptamine receptor 2A (Homo sapiens) (UniProt P28223); experiment: 5-hydroxytryptamine receptor 2A (HTR2A) small molecule antagonists, cell-based qHTS assay (AID 1963586); note: nearly all actives have a fitted effect of over 45% in size; note: potency is the fitted concentration of half-maximal effect
Chain of 5-hydroxytryptamine receptor 2A (Homo sapiens) (P28223 whole entry, looked up): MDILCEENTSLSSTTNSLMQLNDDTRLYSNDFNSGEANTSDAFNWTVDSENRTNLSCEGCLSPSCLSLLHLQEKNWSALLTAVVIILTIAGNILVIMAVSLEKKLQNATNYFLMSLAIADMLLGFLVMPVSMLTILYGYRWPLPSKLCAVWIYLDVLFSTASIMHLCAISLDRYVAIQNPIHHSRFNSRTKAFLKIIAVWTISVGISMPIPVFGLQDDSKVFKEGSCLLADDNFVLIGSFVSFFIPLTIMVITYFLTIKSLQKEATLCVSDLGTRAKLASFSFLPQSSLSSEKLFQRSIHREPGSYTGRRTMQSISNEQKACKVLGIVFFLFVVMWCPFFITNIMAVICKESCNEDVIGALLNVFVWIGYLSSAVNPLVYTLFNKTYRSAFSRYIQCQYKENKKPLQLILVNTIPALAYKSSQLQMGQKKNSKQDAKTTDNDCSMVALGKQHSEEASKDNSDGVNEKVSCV
How it was run: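 CHO cells stably expressing human HTR2A were plated for 18 h at 37 C, then loaded with calcium dye for 1 h. Compounds were preincubated 5 min at room temperature before DOI (4 nM solution) was added. Kinetic fluorescence was read for 3 min.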

[13] = biological target: 5-hydroxytryptamine receptor 2A (Homo sapiens) (UniProt P28223); experiment: 5-hydroxytryptamine receptor 2A (HTR2A) small molecule agonists, cell-based qHTS assay (AID 1963587); note: nearly all actives have a fitted effect of over 30% in size
How it was run: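 HTR2A-CHO cells, plated 18 h at 37 C/5% CO2, dye-loaded 1 h at 37 C; compounds in DMSO added by pin tool (agonist mode). Intracellular calcium flux read as kinetic fluorescence on FDSS over 2 min at 1 s intervals.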

[14] = biological target: Muscarinic acetylcholine receptor M1 (Homo sapiens) (UniProt P11229); experiment: Cholinergic receptor muscarinic 1 (CHRM1) small molecule agonists, cell-based qHTS assay (AID 1963589); note: nearly all actives have a fitted effect of over 35% in size
Chain of Muscarinic acetylcholine receptor M1 (Homo sapiens) (P11229 whole entry, looked up): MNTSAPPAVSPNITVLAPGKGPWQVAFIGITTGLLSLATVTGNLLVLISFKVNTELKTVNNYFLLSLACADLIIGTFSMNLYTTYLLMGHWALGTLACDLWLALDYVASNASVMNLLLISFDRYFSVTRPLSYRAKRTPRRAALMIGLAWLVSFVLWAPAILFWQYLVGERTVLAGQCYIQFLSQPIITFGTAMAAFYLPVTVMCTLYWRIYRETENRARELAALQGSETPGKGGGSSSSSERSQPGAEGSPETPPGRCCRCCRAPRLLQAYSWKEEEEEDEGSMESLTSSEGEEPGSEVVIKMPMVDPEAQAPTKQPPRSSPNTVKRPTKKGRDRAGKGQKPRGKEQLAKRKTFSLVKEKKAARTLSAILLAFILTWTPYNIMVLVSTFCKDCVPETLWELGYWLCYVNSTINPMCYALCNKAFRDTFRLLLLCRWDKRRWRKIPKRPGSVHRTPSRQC
How it was run: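 Calcium flux read-out: kinetic fluorescence at 1 sec intervals after pin-tool compound addition to dye-loaded CHRM1-CHO cells (human M1). Agonist mode; 15 concentrations tested in triplicate independent runs.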

[15] = cAMP Responsive Elements (CRE) small molecule agonists, cell-based qHTS assay (AID 1963590)
How it was run: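 Beta-lactamase reporter readout: LiveBLAzer B/G FRET substrate, 2 h at room temperature, added after 3 h compound treatment of CRE-bla HEK 293T cells at 37 C/5% CO2.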

[16] = cAMP Responsive Elements (CRE) small molecule antagonists, cell-based qHTS assay (AID 1963591; active = well fitted inhibition curve with a large enough effect in the signal ratio in the repeat runs, not every such curve was filed as active; the % refers to the signal ratio)
How it was run: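 HEK293T CRE-bla; 18 h preincubation; compound pin-transfer; NKH477 0.25 uM final, 3 h, 37 C; LiveBLAzer FRET substrate 2 h RT.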

[17] = biological target: Beta-2 adrenergic receptor (Homo sapiens) (UniProt P07550); experiment: Adrenergic beta2 receptor (ADRB2) small molecule antagonists, cell-based qHTS assay (AID 1963592); note: nearly all actives have a fitted effect of over 50% in size; note: potency is the fitted concentration of half-maximal effect; for activity change, negative = inhibition: series mostly up to about 92 µM
Chain of Beta-2 adrenergic receptor (Homo sapiens) (P07550 whole entry, looked up): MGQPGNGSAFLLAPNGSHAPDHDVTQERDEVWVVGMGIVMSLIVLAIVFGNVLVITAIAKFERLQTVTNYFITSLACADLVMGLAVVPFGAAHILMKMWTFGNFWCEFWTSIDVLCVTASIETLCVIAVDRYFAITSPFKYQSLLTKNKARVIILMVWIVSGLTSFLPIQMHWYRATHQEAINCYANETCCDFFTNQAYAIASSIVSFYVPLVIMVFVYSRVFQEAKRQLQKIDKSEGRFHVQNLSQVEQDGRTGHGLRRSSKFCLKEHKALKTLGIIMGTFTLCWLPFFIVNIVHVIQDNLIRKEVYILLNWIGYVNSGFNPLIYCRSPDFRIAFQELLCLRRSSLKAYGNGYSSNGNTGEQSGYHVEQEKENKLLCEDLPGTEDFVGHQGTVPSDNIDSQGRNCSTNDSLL
How it was run: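 Assay format: CHO-ADRB2 cells, 18-20hr seeding at 37C/5% CO2, then compound plus 1nM isoproterenol agonist mix for 0.5hr RT. Homogeneous time-resolved fluorescence cAMP detection after 1hr, expressed as 665/615 nm ratio.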

[18] = biological target: D(2) dopamine receptor (Homo sapiens) (UniProt P14416); experiment: Dopamine D2 receptor (DRD2) small molecule agonists, cell-based qHTS assay (AID 1963594); note: nearly all actives have a fitted effect of over 35% in size
Chain of D(2) dopamine receptor (Homo sapiens) (P14416 whole entry, looked up): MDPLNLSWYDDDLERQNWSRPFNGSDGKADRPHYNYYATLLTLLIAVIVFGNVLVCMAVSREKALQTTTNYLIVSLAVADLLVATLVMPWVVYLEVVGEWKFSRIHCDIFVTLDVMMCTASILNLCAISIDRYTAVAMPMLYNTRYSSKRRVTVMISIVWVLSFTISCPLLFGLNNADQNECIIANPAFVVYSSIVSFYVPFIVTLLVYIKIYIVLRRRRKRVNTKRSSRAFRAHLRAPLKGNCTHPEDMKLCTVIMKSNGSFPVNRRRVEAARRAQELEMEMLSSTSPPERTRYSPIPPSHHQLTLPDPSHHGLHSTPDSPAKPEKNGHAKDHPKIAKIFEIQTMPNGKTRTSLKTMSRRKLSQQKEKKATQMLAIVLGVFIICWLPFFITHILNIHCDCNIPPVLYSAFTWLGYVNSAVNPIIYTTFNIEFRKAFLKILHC
How it was run: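 HEK293 cells stably expressing DRD2 were cultured 24 h at 37 C, then given Ro20-1724 (0.1 mM final) and compounds for 10 min at room temperature. NKH477 (200nM) was then added for 30 min. cAMP was read by HTRF.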

[19] = biological target: D(2) dopamine receptor (Homo sapiens) (UniProt P14416); experiment: Dopamine D2 receptor (DRD2) small molecule antagonists, cell-based qHTS assay (AID 1963595; active = well fitted inhibition curve with a large enough effect in the signal ratio in the repeat runs, with a control signal flat; the % refers to the signal ratio)
How it was run: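 HTRF cAMP read-out at 665 and 620 nm emission (340 nm excitation). Antagonist mode: compounds were tested against 12 nM quinpirole in DRD2-HEK293 cells, with 200 nM NKH477 raising cAMP and 0.1 mM Ro20-1724 blocking its breakdown.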
% is set by controls: 0 for no effect and ±100 for the full control effect.

c1ccc(CCCc2ccccn2)cc1
inactive: Potency [1] | Potency [2] | Potency [3] | outcome [4] | outcome [5] | Potency [6] | Potency [7] | Potency [8] | Potency [9] | Potency [10] | Potency [11] | Potency [12] | Potency [13] | Potency [14] | Potency [15] | Potency [16] | Potency [17] | Potency [18]

O=S1(=O)c2cccc3cccc(c23)N1CCCN1CCN(c2ccc(F)cc2)CC1
active: Potency [17] 33.5 µM
inactive: Potency [1] | Potency [2] | Potency [3] | outcome [4] | outcome [5] | Potency [6] | Potency [7] | Potency [8] | Potency [9] | Potency [10] | Potency [11] | Potency [12] | Potency [13] | Potency [14] | Potency [15] | Potency [19]

CC(NC(CCc1ccccc1)C(=O)O)C(=O)N1C(=O)N(C)CC1C(=O)O (stereo not given)
inactive: Potency [1] | Potency [2] | Potency [3] | outcome [4] | outcome [5] | Potency [6] | Potency [7] | Potency [8] | Potency [9] | Potency [10] | Potency [11] | Potency [12] | Potency [13] | Potency [14] | Potency [15] | Potency [16] | Potency [17] | Potency [18] | Potency [19]

CCN(CC)CCOc1ccc(Cc2ccccc2)cc1
inactive: Potency [1] | Potency [2] | Potency [3] | outcome [4] | outcome [5] | Potency [6] | Potency [7] | Potency [8] | Potency [9] | Potency [10] | Potency [11] | Potency [12] | Potency [13] | Potency [14] | Potency [15] | Potency [17] | Potency [18] | Potency [19]

O=C(OCC1(COC(=O)c2cccnc2)CCCC(COC(=O)c2cccnc2)(COC(=O)c2cccnc2)C1O)c1cccnc1
inactive: Potency [1] | Potency [2] | Potency [3] | outcome [4] | outcome [5] | Potency [6] | Potency [7] | Potency [8] | Potency [9] | Potency [10] | Potency [11] | Potency [12] | Potency [13] | Potency [14] | Potency [17] | Potency [18] | Potency [19]

CCN1CN(CC)CN(CC)C1
inactive: Potency [1] | Potency [2] | Potency [3] | outcome [4] | outcome [5] | Potency [6] | Potency [7] | Potency [8] | Potency [9] | Potency [10] | Potency [11] | Potency [12] | Potency [13] | Potency [14] | Potency [15] | Potency [17] | Potency [18] | Potency [19]

CC(O)COC(C)(C)C (stereo not given)
inactive: Potency [1] | Potency [2] | Potency [3] | outcome [4] | outcome [5] | Potency [6] | Potency [7] | Potency [8] | Potency [9] | Potency [10] | Potency [11] | Potency [12] | Potency [13] | Potency [14] | Potency [15] | Potency [16] | Potency [17] | Potency [18] | Potency [19]

CC(C)(C)C(=O)O
inactive: Potency [1] | Potency [2] | Potency [3] | outcome [4] | outcome [5] | Potency [6] | Potency [7] | Potency [8] | Potency [9] | Potency [10] | Potency [11] | Potency [12] | Potency [13] | Potency [14] | Potency [15] | Potency [16] | Potency [17] | Potency [18] | Potency [19]

CN1Cc2cc(C(=O)N3CCC(C4CCNCC4)CC3)ccc2NC(CC(=O)O)C1=O (stereo not given)
inactive: Potency [1] | Potency [2] | Potency [3] | outcome [4] | outcome [5] | Potency [6] | Potency [7] | Potency [8] | Potency [9] | Potency [10] | Potency [11] | Potency [12] | Potency [13] | Potency [14] | Potency [16] | Potency [17] | Potency [18] | Potency [19]

CC(C)CC(=O)C1C(=O)c2ccccc2C1=O
inactive: Potency [1] | Potency [2] | Potency [3] | outcome [4] | outcome [5] | Potency [6] | Potency [7] | Potency [8] | Potency [9] | Potency [10] | Potency [11] | Potency [12] | Potency [13] | Potency [14] | Potency [16] | Potency [17] | Potency [18] | Potency [19]

NC(Cc1ccc(Cl)cc1)C(=O)O (stereo not given)
inactive: activity change, negative = cytotoxicity [1] -10.3% [at 0.349 µM] | activity, positive = activation [2] -1.51% [at 0.349 µM] | activity change [3] -0.23% [at 0.217 µM, hits give high values] | activation [4] -1.07% [at 0.29 µM] | activation [5] 1.18% [at 0.217 µM] | activation [6] 1.9% [at 0.249 µM] | activation [7] 0.185% [at 0.249 µM] | activity change, negative = cytotoxicity [8] -1.01% [at 0.249 µM] | activity change, negative = cytotoxicity [9] -0.306% [at 0.249 µM] | activity change, negative = cytotoxicity [10] 8.87% [at 0.249 µM] | activation [11] -0.216% [at 0.249 µM] | activity, negative = inhibition [12] -30.9% [at 0.233 µM] | activation [13] 0.604% [at 0.292 µM] | activation [14] -0.299% [at 0.29 µM] | activation [15] -0.737% [at 0.349 µM] | activity change, negative = inhibition [16] 2.88% [at 0.349 µM] | activity change, negative = inhibition [17] -0.117% [at 0.349 µM] | activation [18] 0.127% [at 0.349 µM] | activity change, negative = inhibition [19] 0.383% [at 0.348 µM]

O=C(C(Cl)Cl)N1CCOC12CCCCC2
inactive: Potency [1] | Potency [2] | Potency [3] | outcome [4] | outcome [5] | Potency [6] | Potency [7] | Potency [8] | Potency [9] | Potency [10] | Potency [11] | Potency [12] | Potency [13] | Potency [14] | Potency [15] | Potency [16] | Potency [17] | Potency [18] | Potency [19]

CCCCCOC(=O)CCCC
inactive: Potency [1] | Potency [2] | Potency [3] | outcome [4] | outcome [5] | Potency [6] | Potency [7] | Potency [8] | Potency [9] | Potency [10] | Potency [11] | Potency [12] | Potency [13] | Potency [14] | Potency [15] | Potency [16] | Potency [17] | Potency [18] | Potency [19]

CC(C(O)c1ccc(O)cc1)N1CCC(Cc2ccccc2)CC1 (stereo not given)
active: Potency [12] 16.3 µM
inactive: Potency [1] | Potency [2] | Potency [3] | outcome [4] | outcome [5] | Potency [6] | Potency [7] | Potency [8] | Potency [9] | Potency [10] | Potency [11] | Potency [13] | Potency [14] | Potency [15] | Potency [16] | Potency [19]
